Assay results reported in PubChem BioAssay AID1347076 (National Center for Advancing Translational Sciences (NCATS), 2019).
Hit rate of the full screen: of about 400,000 compounds, about 13,000 (3.2%) were called active. Roughly 18% stayed inconclusive and do not appear here. The call rests on the fitted dose curve; in most records, active means well fitted cell-killing curve with a large enough effect; inconclusive means small, poorly fitted or top-dose-only effect, or effect the other way; inactive means flat fitted curve, though single readings scatter. Shown is part of a subset that was picked to be rich in actives.

assay: qHTS assay for MDR1-selective chemotherapeutics: Primary screen using the drug-selected MDR subline cells KB-V1; details: KB-V1 MDR cells viability, CellTiter-Glo, 72 h; series mostly up to 46.1 µM; activity change, negative = cytotoxicity: at the top concentration; further: nearly all actives have a fitted effect of over 60% in size
How it was run: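 Potencies derive from concentration-effect curves fitted to normalized luminescence (CellTiter-Glo) of KB-V1 cells treated for 72 h at 37 degrees C in phenol-red-free DMEM containing 10% FBS.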
On the % scale 0 is the no-effect control and ±100 the full control effect; potency means the concentration at half of the fitted maximal effect.

Compound	activity change, negative = cytotoxicity	Potency
CCOC(=O)c1cnc(SCC(=O)Nc2cccc(OC)c2)nc1N	11.5% (inactive)	–
COC(=O)c1ccc(CN2C(=O)C(Cc3ccccc3)ON=C2c2ncccc2C)o1 (stereo unspecified)	-9.92% (inactive)	–
CCOC(=O)c1nn(-c2cccc(C)c2)cc1C(=O)c1ccccc1	–	14.6 µM (active)
CCN(CC)CCN(C(=O)c1ccc(S(=O)(=O)N2CCOCC2)cc1)c1nc2cc3c(cc2s1)OCCO3	-7.69% (inactive)	–
Cc1ccc(NC(=O)c2cc3cc(C)ccc3n2C)cc1	0% (inactive)	–
CC(C)C[C@@H]1Cc2[nH][nH]c(=O)c2[C@H](CCc2ccccc2)O1	-23.4% (inactive)	–
O=C(NC(C(=O)NCCN1CCOCC1)C12CC3CC(CC(C3)C1)C2)C1CCCCC1 (stereo unspecified)	–	14.6 µM (active)
COc1cccc(/C=C/C(=O)OCC(=O)N2CCN(c3ccccc3)CC2)c1	-12.1% (inactive)	–
COc1ccc(CNC(=O)c2c(C)cc(=O)oc2C)cc1OC	13.8% (inactive)	–
CN(C)c1ccc(C=Nc2ccc(/C=C/c3ccnc4ccccc34)cc2)cc1	-1.45% (inactive)	–
Cc1ccc(C(C)(C)C)c(OCCCCN2CCCC2)c1	–	20.6 µM (active)
Cc1ccc(S(=O)(=O)N(C)C)cc1NC(=O)/C=C/c1cccs1	–	14.6 µM (active)
COc1ccc(-c2cc3c(c4c2ccn4C)C2CCC3C2)cn1 (stereo unspecified)	-1.27% (inactive)	–
CCN1CCN(c2c(Cl)cccc2NC(=O)c2ccc(Br)o2)CC1	-4.86% (inactive)	–
Cc1nc2ccccc2nc1CC(O)(c1ccccc1)c1ccccc1	-13.9% (inactive)	–
COc1cc(Cn2c3ccc(NC(=O)CC(C)c4ccccc4)cc3c(=O)n2C)ccc1F (stereo unspecified)	-18.4% (inactive)	–
CC1CCN(C(=O)c2cccc(S(=O)(=O)N3CCCc4ccccc43)c2)CC1	-25.6% (inactive)	–
CC(Oc1ccc2ccccc2c1)C(=O)NNC(=S)NC(=O)c1ccco1 (stereo unspecified)	–	3.66 µM (active)
CCC(=O)N1CCc2cc(S(=O)(=O)NC(Cc3ccccc3)C(=O)NCc3ccccc3)ccc21 (stereo unspecified)	4.74% (inactive)	–
O=C(Nc1cccnc1)c1noc2c1CCCCC2	–	23.1 µM (active)
O=C(N[C@H]1CC[C@H](CC(=O)N2CCCCC2)O[C@@H]1CO)c1cccc(F)c1	4.32% (inactive)	–
CCOC(=O)C1=CC[C@@H](c2ccccc2)N(S(=O)(=O)c2ccc(C)cc2)[C@H]1c1cccc(OC)c1	-19.1% (inactive)	–
COc1ccccc1Cc1c(-c2ccc(Cl)cc2)nc2c3ccccc3ccn12	-28% (inactive)	–
O=C(NNS(=O)(=O)c1ccc(Cl)cc1)C1CCN(Cc2ccccc2)CC1	-3.31% (inactive)	–
COc1ccc2cc(CNc3ccc(OC)c(OC)c3)c(=O)n(CC(=O)Nc3ccccc3F)c2c1	-29.6% (inactive)	–
COc1ccc(N)cc1NC(=O)CN1CCOCC1	16.4% (inactive)	–

Compound	activity change, negative = cytotoxicity	Potency
COC(=O)C1(C(=O)OC)C/C=C\CN(S(=O)(=O)c2ccccc2[N+](=O)[O-])CCC1	3.37% (inactive)	–
COc1ccc(-c2csc(C(O)c3cccc(Cl)c3)n2)cn1 (stereo unspecified)	-5.18% (inactive)	–
CN(Cc1ccccc1)C(=O)CCS(=O)(=O)c1cc(Br)cc2c1N(C(=O)C1CC1)CC2	-12.9% (inactive)	–
Cc1ccc(Cc2c(-c3ccco3)nc3ccc(Cl)cn23)cc1	-9.86% (inactive)	–
COc1ccc(NC(C(=O)Nc2cccc(C(C)=O)c2)c2ccccc2)cc1 (stereo unspecified)	–	4.61 µM (active)
CCCCCn1c(=O)[nH]c2cc(C(=O)Nc3ccc(F)cc3)ccc2c1=O	-4.83% (inactive)	–
O=C(CCc1nc(CN2CCN(S(=O)(=O)c3ccc(F)cc3)CC2)no1)N1CCCCC1	3.75% (inactive)	–
Nc1ncnc2c1ncn2[C@@H]1O[C@H](CNC(=O)[C@H](N)Cc2cccnc2)[C@@H](O)[C@H]1O	6.11% (inactive)	–
CN1CCN(c2ccncc2S(=O)(=O)N2CCCC2)CC1	2.89% (inactive)	–
COc1ccc(-c2nc(CCNC(=O)c3ccc(Br)o3)cs2)cc1	0% (inactive)	–
CCOCCc1nn2c(=O)cc(COC(=O)CNC(=O)c3ccc(C(C)(C)C)cc3)nc2s1	22% (inactive)	–
COc1ccc(S(=O)(=O)N2CCC(C(=O)NCc3ccco3)CC2)cc1C	-26.8% (inactive)	–
COc1ccc(CSc2nnnn2-c2ccc(C(=O)O)cc2)cc1	0% (inactive)	–
COc1cc(C)c(C)cc1S(=O)(=O)N1CCCc2ccccc21	-18.2% (inactive)	–
CC1(Oc2cccc(F)c2)CCN(Cc2ccccc2OC(F)F)C1 (stereo unspecified)	5.33% (inactive)	–
COc1ccc(NC(=O)N(C)C[C@@H]2OCc3cn(nn3)CCCC(=O)N([C@H](C)CO)C[C@H]2C)c(OC)c1	-1.34% (inactive)	–
CCCCCC(=O)N1C[C@H](O)[C@@H](n2cc(COC(=O)c3ccccc3)nn2)C[C@@H]1c1ccc(C)cc1	8.62% (inactive)	–
COc1cc(OC)cc(C2=Cc3ccccc3C(CC(=O)c3ccco3)N2c2ccc(-c3cnc(OC)nc3)cc2)c1 (stereo unspecified)	0% (inactive)	–
Cc1ccc(OCC(=O)NNC(=S)NCc2ccccc2)cc1	2.82% (inactive)	–
CC1=C(C(=O)N(C)C)CC(CC(=O)NCCc2ccccn2)C(=O)N1CCC1=CCCCC1 (stereo unspecified)	-2.02% (inactive)	–
OC[C@@H]1CN(Cc2ccc3c(c2)OCO3)C[C@H](n2cnc3c(NCc4ccco4)ncnc32)O1	0.266% (inactive)	–
Cc1ccc2cccc(NC(=O)C(C)Oc3ccc(C)c(C)c3)c2n1 (stereo unspecified)	0.037% (inactive)	–
CCN(CC)C(=O)C1CCCN(Cc2cccc(Cl)c2)C1 (stereo unspecified)	-18.5% (inactive)	–
CCOC(=O)C1=CCC(c2ccc(F)cc2)N(S(=O)(=O)c2ccc(C)cc2)C1 (stereo unspecified)	-0.713% (inactive)	–
CCCCC(CCC(=O)Nc1ccc(C(=O)OCC)cc1)C(=O)O (stereo unspecified)	3.69% (inactive)	–
OC(c1ccc(Cl)c(F)c1)c1ncc(-c2ccccc2Cl)[nH]1 (stereo unspecified)	-18.9% (inactive)	–

Compound	activity change, negative = cytotoxicity	Potency
CCCCn1nnnc1C(c1cccc(OC)c1OC)N1CCN(C/C=C/c2ccccc2)CC1 (stereo unspecified)	14.1% (inactive)	–
OCCNc1ncnc2oc(-c3ccco3)c(-c3ccco3)c12	-18.6% (inactive)	–
O=C(Nc1ccc(Cl)cc1)c1csc([C@H]2C[C@H](O)[C@@H](CO)O2)n1	-8.14% (inactive)	–
Cc1cccc(C)c1NC(=O)CNC(=O)c1ccc(N2CCOCC2)c([N+](=O)[O-])c1	9.61% (inactive)	–
COc1ccc(S(=O)(=O)NC(=O)C2(C)CCN2C(=O)COc2ccc(Cl)cc2)cc1 (stereo unspecified)	4.3% (inactive)	–
Cc1[nH]c2ccccc2c1C(=O)CN1CC(C)CC(C)C1 (stereo unspecified)	-4.45% (inactive)	–
COc1ccc(C2=Nn3c(nnc3-c3ccccc3OC)SC2)cc1OC1CCCC1	–	5.8 µM (active)
CC(=O)c1ccc(NC(=O)c2ccc3c(Cl)c4c(nc3c2)CCCC4)cc1	–	16.4 µM (active)
Cc1ccc(NS(=O)(=O)c2ccc(N/N=C/c3ccccc3OCC(=O)O)c([N+](=O)[O-])c2)c(C)c1	11% (inactive)	–
CCC(=O)Nc1ccc(C(=O)CSc2nnc(CNc3ccc(Cl)cc3)o2)cc1OC	–	14.6 µM (active)
CCc1ccccc1NC(=O)N1CCN(C(=O)c2nsc3ccccc23)CC1	-9.18% (inactive)	–
COc1ccc(S(=O)(=O)Nc2cccnc2)c(Cl)c1Cl	-23.8% (inactive)	–
Nc1cc(C(=O)N2CCN(c3ccccc3Cl)CC2)ccc1N1CC2CC(C1)c1cccc(=O)n1C2 (stereo unspecified)	-1.97% (inactive)	–
Cc1ccc(NC(=O)c2ccco2)cc1	-11.2% (inactive)	–
COCCNC(=O)c1ccc2c(c1)N=C(C)c1cc(C)ccc1S2	–	0.92 µM (active)
COc1ccc(-n2c(-c3ccc(Cl)cc3)n[nH]c2=S)c(OC)c1	4.94% (inactive)	–
O=C(NC1CCCC1)c1cc(-c2ccccc2)on1	–	16.4 µM (active)
O=S(=O)(/N=C(/Nc1ccccn1)c1ccccc1)c1ccc(Cl)cc1	–	14.6 µM (active)
CCCOc1ccc(F)cc1-c1cc(C(=O)Nc2ccc(F)cc2)[nH]n1	-21.7% (inactive)	–
COc1ccc(Nc2cc(C)nc(-n3nc(C)cc3C)n2)cc1	–	0.231 µM (active)
CCOc1ccc(C(=O)Nc2ccc3nc4c(c(Nc5ccccc5OC)c3c2)CCCC4)cc1	0% (inactive)	–
CCCS(=O)(=O)NC(=O)C1(C)CCN(C(=O)c2sccc2C)C1 (stereo unspecified)	2.03% (inactive)	–
OC(c1ccc(Cl)cc1)c1ncc(-c2ccc(Cl)cc2)[nH]1 (stereo unspecified)	1.01% (inactive)	–
Cc1cccc(C)c1NC(=O)CN1CCN(c2ccc(F)cc2)CC1	0% (inactive)	–
OCCn1c(-c2ccccc2)csc1=Nc1ccccc1	–	14.6 µM (active)
CC(C)OC(=O)CC(=O)CC(O)c1cccc([N+](=O)[O-])c1 (stereo unspecified)	1.32% (inactive)	–

Compound	activity change, negative = cytotoxicity	Potency
COC(=O)c1c(C)[nH]c(C(=O)/C=C/c2ccc(Cl)cc2)c1C	–	14.6 µM (active)
FC(F)(F)c1cccc(Nc2ncnc3ccccc23)c1	–	18.4 µM (active)
CC(C)C(=O)N1CCN(c2nc(-c3ccccc3)c3c(c2C#N)CC(C)(C)OC3)CC1	15.4% (inactive)	–
COc1ccc(N2C(=O)C(CC(=O)Nc3ccc(F)cc3)N(CCc3cccs3)C2=O)cc1 (stereo unspecified)	–	18.4 µM (active)
COc1ccc(CCNC(=O)C2CCCN(Cc3nc(-c4cccc(Cl)c4)oc3C)C2)cc1OC (stereo unspecified)	–	5.8 µM (active)
CCCCn1c(SCC(=O)NCCc2ccc(OC)c(OC)c2)nc2c1c(=O)n(C)c(=O)n2C	0% (inactive)	–
Cc1ccc(NC(=O)Cn2cnc3nc4c(cc3c2=O)CCCC4)cc1Cl	-1.83% (inactive)	–
CCN(CCCNC(=O)c1c(C)oc2ncn(CC(C)C)c(=O)c12)Cc1ccccc1	2.97% (inactive)	–
COc1ccc(C(=O)Nc2ccccc2C(=O)N2CCN(c3ccccc3)CC2)cc1	2.33% (inactive)	–
COC(=O)c1ccc2nc(-c3cccc(Br)c3)c(Cc3ccc(OC)cc3C)n2c1	-3.51% (inactive)	–
CC(C)(C)c1ccc(C(=O)C[n+]2cccc3cc(Cl)ccc32)cc1	14.4% (inactive)	–
CCN(c1ccccc1)S(=O)(=O)c1ccc(N)cc1	1.93% (inactive)	–
O=C1CCC(=O)N1CCC(=O)N(C(=O)NC1CCCCC1)C1CCCCC1	-20.2% (inactive)	–
O=[N+]([O-])c1ccc(C(S(=O)(=O)Cc2ccccc2)S(=O)(=O)Cc2ccccc2)cc1	-7.5% (inactive)	–
CN1OC[C@@H]2CN(C(=O)c3cccc4ccccc34)[C@H](c3ccc(N4CCCCC4)cc3)C[C@@H]21	22.9% (inactive)	–
Cc1nc(/N=C(\N)NC(=O)NC2CCCCC2)nc2ccccc12	–	5.17 µM (active)
COc1ccc(Cl)cc1NC(=O)c1cccc(N2C(=O)C3CC=CCC3C2=O)c1 (stereo unspecified)	3.02% (inactive)	–
CC(=NCc1ccco1)C1=C(O)c2ccccc2C1=O	-27.6% (inactive)	–
COc1ccccc1OCc1nc2ccccc2s1	-20% (inactive)	–
O=C(Nc1cccc2ccccc12)N1CCN(Cc2ccc3c(c2)OCO3)CC1	–	16.4 µM (active)
COc1cccc(C(NC(C)=O)c2nc(-c3cnc4ccccc4c3)cs2)c1 (stereo unspecified)	-6.5% (inactive)	–
CC(C)Oc1ccc(CCc2nnc(SCC(=O)O)n2-c2ccccc2)cc1	13.3% (inactive)	–
C[C@H]1CN([C@@H](C)CO)C(=O)CCCn2cc(nn2)CO[C@@H]1CN(C)C(=O)Nc1ccccc1	12.8% (inactive)	–
